Reference: PubChem BioAssay (NCI)
Compounds without any hit were thinned out: in the full panel of roughly 83,000, 20% have a hit.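 Percent growth is the endpoint: 0 to 100 indicates growth inhibition (40 means 60% inhibition), 0 means no net growth, and negative values indicate cell death.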 Unmarked numbers belong to inactive results. Active and inactive are the calls of the source. Rule for the calls: active = growth percent below 10; inactive = the rest.

How the values were obtained:
Assay in all cases: NCI-60 one-dose screen, 48 h (100 = growth as untreated, 0 = no growth, -100 = all killed)
Settings in all cases: 10 µM unless noted
NCI-H23 lung = tested on: NCI-H23 lung
NCI-H226 lung = tested on: NCI-H226 lung
HOP-62 NSCLC = tested on: HOP-62 NSCLC
NCI-H460 lung = tested on: NCI-H460 lung
NCI-H522 lung = tested on: NCI-H522 lung
A549/ATCC NSCLC = tested on: A549/ATCC NSCLC
786-0 renal = tested on: 786-0 renal
COLO 205 colon = tested on: COLO 205 colon
DU-145 prostate = tested on: DU-145 prostate
K-562 leukemia = tested on: K-562 leukemia
MALME-3M melanoma = tested on: MALME-3M melanoma
MDA-MB-231 breast = tested on: MDA-MB-231 breast
RXF 393 renal = tested on: RXF 393 renal
SF-268 CNS = tested on: SF-268 CNS
SF-295 CNS = tested on: SF-295 CNS
SF-539 CNS = tested on: SF-539 CNS
UACC-257 melanoma = tested on: UACC-257 melanoma
M14 melanoma = tested on: M14 melanoma
NCI-H322M lung = tested on: NCI-H322M lung
HOP-92 NSCLC = tested on: HOP-92 NSCLC

Work on COc1ccc(CNc2c3ccccc3nc3ccc(OC)cc23)cc1 yielded a growth (NCI-H23 lung) of 21.4%, a growth (NCI-H226 lung) of 33.8% and a growth (HOP-62 NSCLC) of 34.1%. For the same compound, the growth (NCI-H460 lung) was 6.48% (active), the growth (NCI-H522 lung) was 26.2% and the growth (A549/ATCC NSCLC) was 14.6%. The growth (786-0 renal) was 15%, the growth (COLO 205 colon) was -51.4% (active) and the growth (DU-145 prostate) was 20%. For the same compound, the growth (K-562 leukemia) was 0.27% (active), the growth (MALME-3M melanoma) was 7.06% (active) and the growth (MDA-MB-231 breast) was 23.6%. For the same compound, the growth (RXF 393 renal) was -2.57% (active), the growth (SF-268 CNS) was 40.2% and the growth (SF-295 CNS) was 19.4%. For the same compound, the growth (SF-539 CNS) was 8.46% (active), the growth (UACC-257 melanoma) was 6.58% (active) and the growth (M14 melanoma) was 19.5%.
With O=P(O)(O)C(O)(Cc1cccnc1)P(=O)(O)O the growth (NCI-H23 lung) was 93.1%, the growth (NCI-H322M lung) was 107% and the growth (HOP-62 NSCLC) was 94.3%. It also gave a growth (NCI-H460 lung) of 111%, a growth (HOP-92 NSCLC) of 114% and a growth (A549/ATCC NSCLC) of 98.8%. The growth (786-0 renal) was 108%, the growth (MALME-3M melanoma) was 113% and the growth (MDA-MB-231 breast) was 94.1%. It also gave a growth (RXF 393 renal) of 101%, a growth (SF-268 CNS) of 104% and a growth (SF-295 CNS) of 111%. It also gave a growth (SF-539 CNS) of 101%, a growth (UACC-257 melanoma) of 99.4% and a growth (M14 melanoma) of 99.6%.
NC(=O)N/N=C\c1ccc([N+](=O)[O-])o1 showed a growth (NCI-H23 lung) of 99.6%, a growth (NCI-H226 lung) of 101% and a growth (HOP-62 NSCLC) of 96.7%. The growth (NCI-H460 lung) was 105%, the growth (NCI-H522 lung) was 95.8% and the growth (A549/ATCC NSCLC) was 97.1%. For the same compound, the growth (786-0 renal) was 107%, the growth (COLO 205 colon) was 117% and the growth (DU-145 prostate) was 105%. It also gave a growth (K-562 leukemia) of 101%, a growth (MALME-3M melanoma) of 73% and a growth (MDA-MB-231 breast) of 122%. For the same compound, the growth (RXF 393 renal) was 123%, the growth (SF-268 CNS) was 102% and the growth (SF-295 CNS) was 97.7%. The growth (SF-539 CNS) was 102%, the growth (UACC-257 melanoma) was 91.9% and the growth (M14 melanoma) was 112%.
C#C[C@]1(O)CC[C@H]2[C@@H]3CC=C4c5sc(-c6cccc(Br)c6)nc5CC[C@]4(C)[C@H]3CC[C@@]21C gave a growth (NCI-H23 lung) of 82.9%, a growth (NCI-H226 lung) of 97.9% and a growth (NCI-H322M lung) of 73.5%. The growth (HOP-62 NSCLC) was 91.5%, the growth (A549/ATCC NSCLC) was 81.2% and the growth (786-0 renal) was 51.9%. The growth (COLO 205 colon) was 118%, the growth (DU-145 prostate) was 88.6% and the growth (K-562 leukemia) was 6.54% (active). It also gave a growth (MALME-3M melanoma) of 100%, a growth (MDA-MB-231 breast) of 79.9% and a growth (RXF 393 renal) of 37.3%. It also gave a growth (SF-268 CNS) of 72.4%, a growth (SF-295 CNS) of 55.5% and a growth (SF-539 CNS) of 37.6%. The growth (UACC-257 melanoma) was 80.7% and the growth (M14 melanoma) was 69.3%.
O=[N+]([O-])c1ccc(N/N=C/c2ccccc2O)nc1 was tested, and the growth (NCI-H23 lung) was 33.9%, the growth (NCI-H226 lung) was 83.3% and the growth (HOP-62 NSCLC) was 32.7%. For the same compound, the growth (NCI-H460 lung) was 15%, the growth (NCI-H522 lung) was 9.71% (active) and the growth (A549/ATCC NSCLC) was 31.4%. The growth (786-0 renal) was 21.8%, the growth (COLO 205 colon) was 14.6% and the growth (DU-145 prostate) was 48.7%. For the same compound, the growth (K-562 leukemia) was 21.9%, the growth (MALME-3M melanoma) was 78.5% and the growth (MDA-MB-231 breast) was 52.3%. For the same compound, the growth (RXF 393 renal) was 38.1%, the growth (SF-268 CNS) was 40.1% and the growth (SF-295 CNS) was 35.2%. The growth (SF-539 CNS) was 42.9%, the growth (UACC-257 melanoma) was 32% and the growth (M14 melanoma) was 29.5%.
COc1ccc([C@H]2c3[nH]c4ccccc4c3C[C@H]3C(=O)N(CCCCCCC(=O)NO)CC(=O)N23)cc1 showed a growth (NCI-H23 lung) of 34.6%, a growth (NCI-H226 lung) of 76.9% and a growth (HOP-62 NSCLC) of 42.9%. For the same compound, the growth (NCI-H460 lung) was 47%, the growth (NCI-H522 lung) was 4.51% (active) and the growth (A549/ATCC NSCLC) was 60%. It also gave a growth (786-0 renal) of 83.6%, a growth (COLO 205 colon) of 22.9% and a growth (DU-145 prostate) of 24.2%. The growth (K-562 leukemia) was 6.77% (active), the growth (MALME-3M melanoma) was -4% (active) and the growth (MDA-MB-231 breast) was 45.3%. It also gave a growth (RXF 393 renal) of 22.2%, a growth (SF-268 CNS) of 69.7% and a growth (SF-295 CNS) of 34.8%. For the same compound, the growth (SF-539 CNS) was 38.1%, the growth (UACC-257 melanoma) was 27.7% and the growth (M14 melanoma) was 22.4%.
With O=C(CCl)N1c2ccccc2Oc2ccc3ccccc3c21 the growth (NCI-H23 lung) was -48.4% (active), the growth (NCI-H226 lung) was 3.48% (active) and the growth (HOP-62 NSCLC) was -16.6% (active). The growth (NCI-H460 lung) was 2.15% (active), the growth (A549/ATCC NSCLC) was 30% and the growth (786-0 renal) was -89.4% (active). For the same compound, the growth (COLO 205 colon) was -94.2% (active), the growth (DU-145 prostate) was -7.27% (active) and the growth (K-562 leukemia) was 2.96% (active). The growth (MALME-3M melanoma) was -49% (active), the growth (MDA-MB-231 breast) was -26.8% (active) and the growth (RXF 393 renal) was -83.7% (active). The growth (SF-268 CNS) was -39.3% (active), the growth (SF-295 CNS) was -15.8% (active) and the growth (SF-539 CNS) was -80.1% (active). For the same compound, the growth (UACC-257 melanoma) was 8.99% (active) and the growth (M14 melanoma) was -70% (active).
CCCNCCC(C)=O showed a growth (NCI-H23 lung) of 95.1%, a growth (NCI-H226 lung) of 108% and a growth (HOP-62 NSCLC) of 106%. The growth (NCI-H460 lung) was 103%, the growth (NCI-H522 lung) was 99.6% and the growth (A549/ATCC NSCLC) was 95.6%. For the same compound, the growth (786-0 renal) was 110%, the growth (COLO 205 colon) was 108% and the growth (DU-145 prostate) was 122%. The growth (K-562 leukemia) was 98.5%, the growth (MALME-3M melanoma) was 121% and the growth (MDA-MB-231 breast) was 113%. The growth (RXF 393 renal) was 127%, the growth (SF-268 CNS) was 115% and the growth (SF-295 CNS) was 97.1%. The growth (SF-539 CNS) was 114%, the growth (UACC-257 melanoma) was 91.7% and the growth (M14 melanoma) was 105%.
Work on CCN(CC)c1ccc(/C=N/NC(=O)c2ccc(S(C)(=O)=O)cc2)c(O)c1 yielded a growth (NCI-H23 lung) of 32.8%, a growth (NCI-H226 lung) of 22.6% and a growth (HOP-62 NSCLC) of 12.9%. For the same compound, the growth (NCI-H460 lung) was 3.28% (active), the growth (A549/ATCC NSCLC) was 12.5% and the growth (786-0 renal) was 15.4%. The growth (COLO 205 colon) was 8.62% (active), the growth (DU-145 prostate) was 24.5% and the growth (K-562 leukemia) was 12.4%. For the same compound, the growth (MALME-3M melanoma) was 14%, the growth (MDA-MB-231 breast) was 43.2% and the growth (RXF 393 renal) was 28.6%. The growth (SF-268 CNS) was 21.8%, the growth (SF-295 CNS) was 21.4% and the growth (SF-539 CNS) was 4.01% (active). For the same compound, the growth (UACC-257 melanoma) was -11.5% (active) and the growth (M14 melanoma) was 3.37% (active).
